How the values were obtained:
Assay in all cases: log2 ratio of Biotin-Ahx-Ub-VS probe labelling (fragment/DMSO); higher = less target engagement (more negative = stronger competition), active = hit call of the paper (q ≤ 0.05, log2 ratio ≤ -1)
Conditions in all cases: compound concentration: 200 uM; treatment time: 3 h
USP19 = target: T1, USP19 (UniProt O94966)
T1 sequence (whole entry): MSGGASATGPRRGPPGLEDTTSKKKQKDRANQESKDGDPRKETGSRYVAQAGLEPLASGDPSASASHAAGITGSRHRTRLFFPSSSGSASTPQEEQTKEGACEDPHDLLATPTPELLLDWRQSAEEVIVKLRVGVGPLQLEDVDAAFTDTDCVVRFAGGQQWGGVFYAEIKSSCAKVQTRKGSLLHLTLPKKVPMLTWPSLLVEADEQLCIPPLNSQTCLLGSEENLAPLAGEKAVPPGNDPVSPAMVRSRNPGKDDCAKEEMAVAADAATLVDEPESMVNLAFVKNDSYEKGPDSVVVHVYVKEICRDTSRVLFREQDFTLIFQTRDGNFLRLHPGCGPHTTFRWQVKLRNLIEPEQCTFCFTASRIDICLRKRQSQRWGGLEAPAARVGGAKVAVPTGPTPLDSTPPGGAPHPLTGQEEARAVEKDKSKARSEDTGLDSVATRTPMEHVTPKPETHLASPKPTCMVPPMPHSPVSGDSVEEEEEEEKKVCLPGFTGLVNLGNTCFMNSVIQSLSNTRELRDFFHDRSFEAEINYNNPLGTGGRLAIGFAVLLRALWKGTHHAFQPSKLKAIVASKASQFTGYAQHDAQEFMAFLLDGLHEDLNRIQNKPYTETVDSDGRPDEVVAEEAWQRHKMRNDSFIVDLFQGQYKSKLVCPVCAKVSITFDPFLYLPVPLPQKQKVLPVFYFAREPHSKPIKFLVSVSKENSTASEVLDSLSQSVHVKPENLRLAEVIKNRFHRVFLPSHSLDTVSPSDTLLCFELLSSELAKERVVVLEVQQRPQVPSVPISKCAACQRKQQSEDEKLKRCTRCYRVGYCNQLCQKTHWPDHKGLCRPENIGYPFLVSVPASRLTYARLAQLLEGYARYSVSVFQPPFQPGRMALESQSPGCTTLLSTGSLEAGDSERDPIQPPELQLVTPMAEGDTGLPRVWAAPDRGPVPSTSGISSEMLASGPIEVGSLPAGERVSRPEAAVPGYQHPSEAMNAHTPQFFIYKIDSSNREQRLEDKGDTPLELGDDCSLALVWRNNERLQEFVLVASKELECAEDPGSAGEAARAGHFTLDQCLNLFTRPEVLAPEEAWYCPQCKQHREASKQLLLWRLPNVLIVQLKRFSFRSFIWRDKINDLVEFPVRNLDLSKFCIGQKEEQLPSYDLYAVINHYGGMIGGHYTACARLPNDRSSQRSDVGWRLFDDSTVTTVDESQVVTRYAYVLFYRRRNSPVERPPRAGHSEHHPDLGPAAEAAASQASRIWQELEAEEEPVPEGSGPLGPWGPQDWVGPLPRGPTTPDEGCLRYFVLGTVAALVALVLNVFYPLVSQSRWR
Procedure, shortened: (§1)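 Labelled DUBs from HEK293T lysate were NeutrAvidin-enriched, digested with LysC and trypsin, and run by diaPASEF LC-MS/MS. Before that, each 495 µg sample in Tris/CHAPS/IGEPAL buffer with protease inhibitors was treated in triplicate with fragment at 200 µM or vehicle for 3 h, then with Biotin-Ahx-Ub-VS at 0.5 µM final for 1 h. Values are average log2 ratios of fragment over vehicle by unpaired t-test, based on global-median-normalised Spectronaut label-free quantities from proteins with ≥2 unique peptides.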

USP24 = USP24 (UniProt Q9UPU5)
Procedure, shortened: as §1

USP25 = target: T2, USP25 (UniProt Q9UHP3)
T2 sequence (whole entry): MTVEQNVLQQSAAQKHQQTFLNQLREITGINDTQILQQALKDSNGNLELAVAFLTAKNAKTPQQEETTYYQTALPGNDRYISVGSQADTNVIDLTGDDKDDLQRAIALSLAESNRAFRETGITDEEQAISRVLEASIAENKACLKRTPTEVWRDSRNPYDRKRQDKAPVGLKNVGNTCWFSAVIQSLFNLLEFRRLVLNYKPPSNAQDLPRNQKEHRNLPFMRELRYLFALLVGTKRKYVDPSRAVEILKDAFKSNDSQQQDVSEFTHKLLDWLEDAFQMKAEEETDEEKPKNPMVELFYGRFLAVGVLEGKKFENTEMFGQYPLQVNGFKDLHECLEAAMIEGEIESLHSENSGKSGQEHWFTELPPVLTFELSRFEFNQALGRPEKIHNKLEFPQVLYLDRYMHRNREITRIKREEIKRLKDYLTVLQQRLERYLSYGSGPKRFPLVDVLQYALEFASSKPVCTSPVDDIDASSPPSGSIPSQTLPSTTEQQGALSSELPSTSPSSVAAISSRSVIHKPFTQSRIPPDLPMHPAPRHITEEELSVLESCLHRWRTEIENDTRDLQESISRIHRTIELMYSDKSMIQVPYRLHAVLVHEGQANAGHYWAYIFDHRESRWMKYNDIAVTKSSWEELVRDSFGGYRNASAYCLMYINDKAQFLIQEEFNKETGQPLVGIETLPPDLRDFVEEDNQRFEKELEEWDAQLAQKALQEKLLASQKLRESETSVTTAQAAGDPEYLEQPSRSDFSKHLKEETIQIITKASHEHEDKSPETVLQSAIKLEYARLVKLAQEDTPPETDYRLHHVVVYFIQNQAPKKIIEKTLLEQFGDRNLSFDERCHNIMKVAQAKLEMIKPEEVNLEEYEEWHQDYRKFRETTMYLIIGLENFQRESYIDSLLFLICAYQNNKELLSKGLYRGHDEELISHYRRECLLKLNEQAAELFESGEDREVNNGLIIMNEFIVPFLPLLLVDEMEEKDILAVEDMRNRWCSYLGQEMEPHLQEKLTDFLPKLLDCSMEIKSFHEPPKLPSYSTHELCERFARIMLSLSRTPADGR
Procedure, shortened: as §1

USP28 = target: T3, USP28 (UniProt Q96RU2)
T3 sequence (whole entry): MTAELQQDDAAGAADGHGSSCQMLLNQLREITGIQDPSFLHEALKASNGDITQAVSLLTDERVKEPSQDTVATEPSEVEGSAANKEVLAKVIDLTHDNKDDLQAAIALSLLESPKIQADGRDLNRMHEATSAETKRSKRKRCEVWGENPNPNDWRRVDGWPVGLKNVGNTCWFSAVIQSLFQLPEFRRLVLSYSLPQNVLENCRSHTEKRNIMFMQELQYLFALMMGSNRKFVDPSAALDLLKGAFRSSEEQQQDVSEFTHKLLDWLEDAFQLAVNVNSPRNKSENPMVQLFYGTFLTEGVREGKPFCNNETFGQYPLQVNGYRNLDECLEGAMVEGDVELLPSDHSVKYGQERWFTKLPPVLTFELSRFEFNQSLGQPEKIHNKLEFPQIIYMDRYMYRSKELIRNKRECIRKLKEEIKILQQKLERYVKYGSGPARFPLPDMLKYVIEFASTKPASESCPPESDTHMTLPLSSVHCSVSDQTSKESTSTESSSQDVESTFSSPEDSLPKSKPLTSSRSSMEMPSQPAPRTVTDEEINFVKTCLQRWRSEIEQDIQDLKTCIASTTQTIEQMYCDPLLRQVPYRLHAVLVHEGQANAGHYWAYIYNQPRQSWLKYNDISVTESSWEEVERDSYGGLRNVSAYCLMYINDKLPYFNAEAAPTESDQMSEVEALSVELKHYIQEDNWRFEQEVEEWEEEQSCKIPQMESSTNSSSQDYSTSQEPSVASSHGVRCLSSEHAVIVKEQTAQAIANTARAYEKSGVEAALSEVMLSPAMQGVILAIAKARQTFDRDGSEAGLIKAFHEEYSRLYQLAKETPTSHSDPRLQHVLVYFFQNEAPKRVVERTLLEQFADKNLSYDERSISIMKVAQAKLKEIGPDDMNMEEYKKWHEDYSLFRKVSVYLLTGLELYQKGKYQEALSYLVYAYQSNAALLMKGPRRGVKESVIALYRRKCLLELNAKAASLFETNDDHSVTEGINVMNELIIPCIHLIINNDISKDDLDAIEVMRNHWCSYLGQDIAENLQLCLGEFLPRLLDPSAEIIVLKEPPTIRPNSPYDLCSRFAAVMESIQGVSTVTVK
Procedure, shortened: as §1

Measured: log2 ratio of Biotin-Ahx-Ub-VS probe labelling

USP24, sequence (Q9UPU5 whole entry): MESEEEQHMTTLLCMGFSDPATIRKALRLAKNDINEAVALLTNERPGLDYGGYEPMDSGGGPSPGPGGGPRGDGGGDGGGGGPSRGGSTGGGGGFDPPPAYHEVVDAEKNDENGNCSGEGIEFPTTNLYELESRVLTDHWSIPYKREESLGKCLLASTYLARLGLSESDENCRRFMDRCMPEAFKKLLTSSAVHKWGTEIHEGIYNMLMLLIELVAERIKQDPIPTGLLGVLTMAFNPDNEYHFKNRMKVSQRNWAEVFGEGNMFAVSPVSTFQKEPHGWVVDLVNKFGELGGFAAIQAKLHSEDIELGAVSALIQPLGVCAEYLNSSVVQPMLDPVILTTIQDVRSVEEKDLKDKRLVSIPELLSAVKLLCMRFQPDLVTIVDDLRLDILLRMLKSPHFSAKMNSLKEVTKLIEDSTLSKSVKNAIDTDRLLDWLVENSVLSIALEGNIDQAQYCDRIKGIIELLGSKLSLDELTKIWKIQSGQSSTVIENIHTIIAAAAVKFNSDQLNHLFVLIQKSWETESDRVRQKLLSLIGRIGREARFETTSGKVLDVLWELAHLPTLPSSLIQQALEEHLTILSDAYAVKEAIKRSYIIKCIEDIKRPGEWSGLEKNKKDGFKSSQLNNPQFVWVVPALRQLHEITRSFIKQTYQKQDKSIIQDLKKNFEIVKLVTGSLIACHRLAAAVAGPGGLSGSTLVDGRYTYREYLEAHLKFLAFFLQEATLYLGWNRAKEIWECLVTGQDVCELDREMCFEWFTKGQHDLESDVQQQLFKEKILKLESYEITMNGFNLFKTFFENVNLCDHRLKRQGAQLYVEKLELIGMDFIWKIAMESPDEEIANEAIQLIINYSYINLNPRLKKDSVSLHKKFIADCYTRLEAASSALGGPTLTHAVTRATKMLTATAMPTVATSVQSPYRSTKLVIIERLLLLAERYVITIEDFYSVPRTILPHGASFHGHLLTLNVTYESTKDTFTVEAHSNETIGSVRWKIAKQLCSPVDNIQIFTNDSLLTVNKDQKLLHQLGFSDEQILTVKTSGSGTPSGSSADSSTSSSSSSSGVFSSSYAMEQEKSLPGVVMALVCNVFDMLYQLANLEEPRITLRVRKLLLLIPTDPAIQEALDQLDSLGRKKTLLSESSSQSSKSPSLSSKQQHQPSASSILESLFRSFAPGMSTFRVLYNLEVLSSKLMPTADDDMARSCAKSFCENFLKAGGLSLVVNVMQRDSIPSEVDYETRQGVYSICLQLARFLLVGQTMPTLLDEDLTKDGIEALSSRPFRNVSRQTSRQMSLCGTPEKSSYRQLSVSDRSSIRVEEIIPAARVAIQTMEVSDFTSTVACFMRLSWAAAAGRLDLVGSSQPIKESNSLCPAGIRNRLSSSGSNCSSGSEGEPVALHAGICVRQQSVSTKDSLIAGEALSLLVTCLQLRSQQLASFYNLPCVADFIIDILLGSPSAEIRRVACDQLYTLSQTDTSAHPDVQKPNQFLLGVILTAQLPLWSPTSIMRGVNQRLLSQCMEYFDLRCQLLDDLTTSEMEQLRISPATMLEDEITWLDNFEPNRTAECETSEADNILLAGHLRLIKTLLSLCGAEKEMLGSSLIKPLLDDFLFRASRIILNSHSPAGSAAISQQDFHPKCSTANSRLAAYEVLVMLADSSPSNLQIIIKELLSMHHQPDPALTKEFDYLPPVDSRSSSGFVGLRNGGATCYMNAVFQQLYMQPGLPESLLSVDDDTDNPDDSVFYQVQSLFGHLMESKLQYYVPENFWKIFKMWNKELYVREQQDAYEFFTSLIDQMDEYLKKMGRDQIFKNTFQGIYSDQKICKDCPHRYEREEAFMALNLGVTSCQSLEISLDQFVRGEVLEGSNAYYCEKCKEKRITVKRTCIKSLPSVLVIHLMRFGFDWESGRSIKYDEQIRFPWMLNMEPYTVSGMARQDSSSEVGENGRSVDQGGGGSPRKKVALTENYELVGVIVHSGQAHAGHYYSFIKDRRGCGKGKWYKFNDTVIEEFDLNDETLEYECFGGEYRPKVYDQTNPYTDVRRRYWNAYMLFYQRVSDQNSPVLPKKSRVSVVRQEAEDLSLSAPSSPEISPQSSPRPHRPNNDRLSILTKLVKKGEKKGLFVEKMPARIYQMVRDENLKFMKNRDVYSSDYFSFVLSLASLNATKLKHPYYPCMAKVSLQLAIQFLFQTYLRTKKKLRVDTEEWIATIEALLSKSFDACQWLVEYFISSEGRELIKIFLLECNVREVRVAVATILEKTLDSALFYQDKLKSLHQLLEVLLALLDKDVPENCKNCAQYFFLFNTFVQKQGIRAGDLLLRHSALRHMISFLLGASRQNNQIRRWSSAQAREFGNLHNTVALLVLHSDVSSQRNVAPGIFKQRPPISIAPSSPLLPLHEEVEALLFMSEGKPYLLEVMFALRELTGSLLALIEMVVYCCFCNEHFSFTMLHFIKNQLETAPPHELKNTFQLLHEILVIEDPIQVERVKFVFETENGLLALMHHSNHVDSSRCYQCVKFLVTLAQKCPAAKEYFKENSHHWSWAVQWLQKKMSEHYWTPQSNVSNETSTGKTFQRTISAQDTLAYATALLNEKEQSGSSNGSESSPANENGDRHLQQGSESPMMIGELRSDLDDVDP

Cc1ccc(N(C(=O)CCl)C2C=CS(=O)(=O)C2)cc1 (centres undefined)
inactive: USP19 0.0392 | USP24 -0.681 | USP25 0.0868 | USP28 -0.13
